Screening data: PubChem, National Center for Advancing Translational Sciences (NCATS)
Abeta rescue – qHTS for compounds that reverse cellular toxicity of Amyloid beta (A-beta) peptide in yeast: Primary Screen; yeast expressing A-beta42, growth rescue, OD600, 48 h; response scale: 0% DMSO, 100% iron-clioquinol control; Potency, µM (titrated, usually from 46.1 µM), hits mostly activators; 410,000 compounds, 0.063% hits; note: potency is the fitted concentration of half-maximal effect; nearly all actives have a fitted effect of over 55% in size
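Yeast A-beta toxicity model in growth medium with pinned compounds, 48 h at 30 C; growth read as absorbance at 600 nm. Normalized to FeCl3/clioquinol equimolar mix (positive) and DMSO (negative).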
TDP43 rescue – qHTS of TDP-43 Inhibitors | TDP-43 expressing yeast growth rescue, BacTiter-Glo, 24 h | Potency, µM (doses to about 46.1 µM), inactives show at the highest dose growth rescue (activation), usual class: activators | 410,000 compounds, 1.8% hits; note: potency is the fitted concentration of half-maximal effect; % of control where 0% means no effect; nearly all actives have a fitted effect of over 50% in size
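Readout is BacTiter-Glo luminescence of cell growth, so inhibitors register as activators. TDP-43-expressing yeast at OD600=0.02 in galactose medium, after raffinose pregrowth to mid-log, were incubated with compound for 24 hr at 30 deg C.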
aSyn rescue – qHTS of alpha-syn Inhibitors. Yeast expressing alpha-synuclein, growth rescue, BacTiter-Glo, 24 h. Potency, µM (doses to about 46.1 µM), without a hit: top-dose growth rescue (activation), usual class: activators. 370,000 compounds, 0.14% hits; note: potency is the fitted concentration of half-maximal effect; % of control where 0% means no effect; nearly all actives have a fitted effect of over 65% in size
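Galactose-induced alpha-syn yeast (OD600=0.02, raffinose-pregrown) + pinned cpd, 24 hr, 30 deg C; growth by BacTiter-Glo luminescence. Growth restoration scores as activation.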
CCT chaperon mod – High-Throughput Screening for Modulators of Cytosolic Chaperonin Activity; purified chaperonin ATPase assay, HTRF ADP detection, 30 min; activity change, % (test concentration not listed), hits read low; 360,000 compounds, 0.3% hits; in the data active = activity change below about -30%; note: % is set by controls: 0 for no effect and ±100 for the full control effect
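We incubate TRiC, 40 or 20 nM final, with library compounds at 76 uM and 10 uM ATP for 30 min at 37 °C. ADP formed is detected with Transcreener HTRF reagents after 30 min at room temperature.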
FUS yeast rescue – qHTS for Suppressors of FUS Proteinopathy: Primary screen using FUS-linked yeast assay; S. cerevisiae FUS-expressing, growth rescue, OD600, 24 h; Potency, µM (doses to about 76.6 µM), hits mostly activators; 390,000 compounds, 0.24% hits; AID 1347120, 2019;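 note: potency is the fitted concentration of half-maximal effect; plate controls were DMSO vehicle for no effect and reference control for full effect; nearly all actives have a fitted effect of over 55% in size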
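S. cerevisiae expressing FUS from galactose induction served as the toxicity model. Growth after 24hr at 30C, read as absorbance at 600 nm, indicates suppression of toxicity; compounds dosed at several concentrations.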
Mm-Cpn inhibitor – Inhibitors of TCP-1 ring complex (TRiC) of Methanococcus maripaludis (MmCpn): qHTS; purified Mm-Cpn ATPase, ADP Transcreener TR-FRET; Potency, µM (titrated, usually from 76.9 µM), for inactives: at the top dose activity, negative = inhibition, actives largely listed as inhibitors; Chaperonin Mm-Cpn (Methanococcus maripaludis); AID 504842, 2011; 330,000 compounds, 0.031% hits; note: potency is the fitted concentration of half-maximal effect; % is set by controls: 0 for no effect and ±100 for the full control effect; nearly all actives have a fitted effect of over 80% in size
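TR-FRET (320 nm excitation; 590 and 665 nm emission) reports ADP made from 10 uM ATP by 25 nM enzyme; compounds were preincubated 10 min, reaction run 30 min, both at 37°C.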
* hit, by the source's call; i = inactive; u = inconclusive; x = no result shown; [ ] = another dose, or the depositor's remark. Only some compounds are listed: those with a hit (about 2.3% of all), similar ones and a draw of the others. Unless noted, calls come from the whole dose curve; as a rule, active = well fitted curve in the direction sought with a large enough effect; inconclusive = small, poorly fitted or top-dose-only effect, or another doubt; inactive = no such curve, though single readings can be large; an effect the other way counts as inactive or inconclusive.

SMILES	Abeta rescue	TDP43 rescue	aSyn rescue	CCT chaperon mod	FUS yeast rescue	Mm-Cpn inhibitor
O=C(c1ccc2c(c1)N(Cc1ccccc1)C(=O)c1ccccc1S2(=O)=O)N1CCN(c2ccccn2)CC1	i	28%	x	x	i	x
CCOC(=O)Nc1ccc2c(c1)[C@]1(CC(=O)N(CC(C)C)C1c1ccccc1)C(=O)N2C (stereo not given in full)	x	x	x	x	i	x
Cc1nc([N+](=O)[O-])c(Br)n1Cc1ccc(Cl)c(Cl)c1	i	14µM*	-10%	2	i	-1%
Cn1c(=S)[nH]c2scc(-c3cccs3)c2c1=O	u	u	-11%	-36*	i	u
O=C(OCCOCCOC(=O)Oc1ccccc1)Oc1ccccc1	i	14µM*	7%	-2	x	x
CN(CC(=O)Nc1ccc(Cl)c(C(F)(F)F)c1)C(=O)c1ccc2c(c1)OCCO2	u	15%	2%	-81*	i	1%
COC(=O)c1ccccc1NC(=O)CCC(=O)N1CC(C)Sc2ccccc21 (stereo not given)	i	18µM*	x	x	i	x
Cc1cc(OC(F)F)ccc1NC(=S)NC1CCCC1	13µM*	23%	4%	1	i	-3%
CC(C)Oc1ccc(F)cc1-c1cc(C(=O)N2CCc3ccccc3C2)[nH]n1	i	28µM*	8%	-1	u	x
c1nc(NCC2CC2)c2cc(-c3ccc4c(c3)OCO4)ccc2n1	x	x	x	x	i	x
Cc1ccc(-n2nnnc2-c2cccc(C)c2)cc1	i	20µM*	0%	3	i	3%
CCN(CC)c1nc(C(N)=O)cc(-c2ccccc2)n1	i	10%	20µM*	-4	i	-2%
COc1ccc(OC(=O)OCc2ccccc2)cc1	i	8%	-8%	0	i	x
O=C(c1ccncc1)N1CC[C@H]2[C@H](CCCN2Cc2ccccc2)C1	x	x	x	x	i	x
CCc1nc(Nc2ccccc2)c2oc3ccccc3c2n1	i	11µM*	x	0	i	-4%
Cc1nc(N2CCCCC2)sc1C(=O)c1ccc(SCCO)c([N+](=O)[O-])c1	i	35µM*	26%	-1	i	-1%
C#CCNC(=O)C[C@H]1C(=O)N(Cc2ccc(OC)cc2)C2=CCCC[C@@]21C(=O)OCC	x	x	x	x	i	x
O=[N+]([O-])c1ccc(N2CCN(c3ccccc3O)CC2)c(Cl)c1	i	14%	5%	-2	i	1%
Cc1cc(OCCCSc2nc(-c3ccc(C(C)(C)C)cc3)nc3cc(=O)[nH]n23)ccc1Cl	i	14%	x	x	i	x
Cc1ccc(CC(=O)Nc2cc([N+](=O)[O-])ccc2F)cc1	i	16%	-12%	0	i	-1%
COc1cc(/C=C/C(=O)OCC(=O)Nc2cc(S(=O)(=O)N3CCCCC3)ccc2C)ccc1O	i	6%	-8%	0	25µM*	-29%
CCOC(=O)C1CCN(C(=O)c2ccc(C)c(NC(=O)c3nsc4ccccc34)c2)CC1	i	35µM*	x	x	u	x
S=C(NCCSCc1c(Cl)cccc1Cl)Nc1ccccc1	i	10µM*	4%	1	i	-8%
COc1ccc(C(O)c2nc(-c3cccc(C(=O)O)c3)cs2)cc1 (stereo not given)	i	11%	5%	1	i	x
CNC(=O)c1cc(-c2cccs2)on1	x	x	0%	x	x	x
SMILES	Abeta rescue	TDP43 rescue	aSyn rescue	CCT chaperon mod	FUS yeast rescue	Mm-Cpn inhibitor
CCCCCCCCN1C(=O)[C@H](CC(=O)N2CCN(C(=O)OCC)CC2)C[C@@]2(C(=O)OC)CC(C)(C)CC=C12	i	-80%	-49%	x	u	x
CC1C(=O)OC(c2ccc(Cl)cc2)C(C)(C)C1=O (stereo not given)	i	u	16%	-2	i	1%
CCCCCc1ccc(C2=NNC(=O)CC2)cc1	i	13µM*	14%	0	i	0%
CC(C)c1cccc(C2=CC(=O)C[C@H](c3ccc(F)cc3)C2)c1	i	13%	-10%	-1	i	-1%
COc1ccc(C2C3=C(CCCC3=O)Nc3nc(SCc4ccccc4)nn32)cc1OC (stereo not given)	i	7%	2%	-31*	i	-4%
Cc1ccc(S(=O)(=O)NCCNc2ccc([N+](=O)[O-])cc2C(F)(F)F)cc1	i	22µM*	u	0	i	-4%
O=S(=O)(Nc1cccc2ccccc12)c1ccc2ccccc2c1	x	x	20µM*	x	x	x
CCOc1ccccc1NC(=O)Cc1coc2ccc(C)cc12	u	x	13µM*	1	i	-1%
COC(=O)C1CCN(c2ccc([N+](=O)[O-])cc2)CC1	i	0%	6%	-66*	i	-3%
O=S(=O)(NCc1ccccc1)NCc1ccccc1F	i	-17%[0.397 µM]	9%	-52*	i	2%
CN(C)/[N+]([O-])=N/Oc1ccc([N+](=O)[O-])cn1	x	x	0%	x	x	x
C=CCN1[C@H](C)COc2cc(F)ccc2S1(=O)=O	x	x	x	x	i	x
CCCCCCCC(=O)N[C@H]1CC[C@@]23CCCN2C(=O)CCC[C@H]3[C@H]1C	x	x	x	x	i	x
Cc1ccc(NC(=O)c2ccc(CS(=O)(=O)Cc3ccccc3C)o2)cc1C	x	x	x	x	i	x
COC(=O)[C@]1(CNC(=O)NCCc2ccc(OC)c(OC)c2)CC(=O)N(C)[C@@H]1c1ccccc1	x	x	x	x	i	x
O=C(/C=C/c1ccnc2ccccc12)c1cccs1	i	3.5µM*	2%	0	i	-17%
CCC[C@H]1[C@@H](NC(=O)C2CCOC2)CC[C@@]23CCCN2C(=O)CCC[C@@H]13 (stereo not given in full)	x	x	x	x	i	x
O=C(NC1CCSc2ccccc21)c1cccc([N+](=O)[O-])c1 (stereo not given)	i	13µM*	0%	-1	i	0%
